What all share (assay): DAPPL (digital affinity profiling via proximity ligation, sequencing); 10 mM Tris-HCl pH 7.5, 50 mM NaCl, 1 mM DTT, 4% glycerol, room temperature, 30 min; GST-TFs on glutathione beads, 16-mer random dsDNA library, 0.1% formaldehyde crosslink after washing; high values mean tight binding
Holding throughout (details): protein: recombinant; tags: N-terminal GST; dsDNA, one strand shown

One experiment concerns the target T1, FLI1 (Homo sapiens, UniProt Q01543 1-452).
T1 sequence: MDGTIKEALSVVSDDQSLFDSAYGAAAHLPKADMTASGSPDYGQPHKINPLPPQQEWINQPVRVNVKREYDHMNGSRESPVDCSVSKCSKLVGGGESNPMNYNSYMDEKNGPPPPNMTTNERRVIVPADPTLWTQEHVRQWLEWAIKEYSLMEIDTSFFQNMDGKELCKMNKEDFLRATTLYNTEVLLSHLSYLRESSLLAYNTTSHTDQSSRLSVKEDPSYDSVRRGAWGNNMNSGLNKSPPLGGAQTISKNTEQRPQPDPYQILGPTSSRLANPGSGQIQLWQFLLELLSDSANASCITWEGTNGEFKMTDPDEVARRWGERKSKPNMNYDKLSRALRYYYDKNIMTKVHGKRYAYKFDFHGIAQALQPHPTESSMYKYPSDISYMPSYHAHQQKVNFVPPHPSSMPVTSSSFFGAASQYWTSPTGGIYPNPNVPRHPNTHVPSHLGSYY
The method in brief: (§1)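 Pools were built from human transcription factors expressed in yeast as GST fusions, captured on glutathione beads and DNA-barcoded, along with a tag-only sample. Incubation with 200 nmole of a 16-mer random double-stranded DNA library lasted 30 min at room temperature in Tris/NaCl/DTT/glycerol buffer, and was followed by washing, 0.1% formaldehyde crosslinking, proximity ligation, PCR amplification and Illumina NextSeq500 sequencing. Binding signal is the quotient of each hexamer's read frequency for a factor and its frequency for the tag-only sample.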

The next experiment deals with T2, ELK1 (Homo sapiens, UniProt P19419 1-428).
T2 sequence: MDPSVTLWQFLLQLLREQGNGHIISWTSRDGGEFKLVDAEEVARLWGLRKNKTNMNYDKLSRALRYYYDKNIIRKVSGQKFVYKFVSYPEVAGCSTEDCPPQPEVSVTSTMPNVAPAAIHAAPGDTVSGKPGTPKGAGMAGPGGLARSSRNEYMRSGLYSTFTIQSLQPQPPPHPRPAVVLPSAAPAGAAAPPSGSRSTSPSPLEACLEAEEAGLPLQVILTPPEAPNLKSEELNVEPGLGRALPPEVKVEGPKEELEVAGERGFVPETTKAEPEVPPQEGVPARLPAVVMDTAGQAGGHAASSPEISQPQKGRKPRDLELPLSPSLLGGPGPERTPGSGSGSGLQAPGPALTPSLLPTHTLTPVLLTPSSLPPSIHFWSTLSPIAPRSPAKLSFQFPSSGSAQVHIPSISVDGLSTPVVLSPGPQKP
A digest of the protocol:
as §1

Another experiment deals with SPIB (Homo sapiens, UniProt Q01892 1-262). A digest of the protocol: as §1
In a further experiment the target is T3, ELK3 (Homo sapiens, UniProt P41970 1-407).
T3 sequence: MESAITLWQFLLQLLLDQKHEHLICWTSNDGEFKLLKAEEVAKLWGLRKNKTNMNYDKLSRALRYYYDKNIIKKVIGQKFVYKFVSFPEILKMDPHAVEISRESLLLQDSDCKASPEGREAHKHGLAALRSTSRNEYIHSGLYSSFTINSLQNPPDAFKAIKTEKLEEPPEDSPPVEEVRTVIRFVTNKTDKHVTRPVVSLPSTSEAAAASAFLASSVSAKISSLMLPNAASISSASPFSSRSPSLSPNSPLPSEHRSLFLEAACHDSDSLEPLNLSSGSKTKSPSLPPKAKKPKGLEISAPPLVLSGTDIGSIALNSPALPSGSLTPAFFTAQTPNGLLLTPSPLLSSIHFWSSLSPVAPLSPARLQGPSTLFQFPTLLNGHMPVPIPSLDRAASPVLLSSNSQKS
The method in brief: as §1

Another experiment concerns the target ETV5 (Homo sapiens, UniProt P41161 1-510). A digest of the protocol: as §1
The next experiment addresses ELF4 (Homo sapiens, UniProt Q99607 1-663). The method in brief: as §1
The target in the next experiment is T4, ERF (Homo sapiens, UniProt P50548 1-548).
T4 sequence: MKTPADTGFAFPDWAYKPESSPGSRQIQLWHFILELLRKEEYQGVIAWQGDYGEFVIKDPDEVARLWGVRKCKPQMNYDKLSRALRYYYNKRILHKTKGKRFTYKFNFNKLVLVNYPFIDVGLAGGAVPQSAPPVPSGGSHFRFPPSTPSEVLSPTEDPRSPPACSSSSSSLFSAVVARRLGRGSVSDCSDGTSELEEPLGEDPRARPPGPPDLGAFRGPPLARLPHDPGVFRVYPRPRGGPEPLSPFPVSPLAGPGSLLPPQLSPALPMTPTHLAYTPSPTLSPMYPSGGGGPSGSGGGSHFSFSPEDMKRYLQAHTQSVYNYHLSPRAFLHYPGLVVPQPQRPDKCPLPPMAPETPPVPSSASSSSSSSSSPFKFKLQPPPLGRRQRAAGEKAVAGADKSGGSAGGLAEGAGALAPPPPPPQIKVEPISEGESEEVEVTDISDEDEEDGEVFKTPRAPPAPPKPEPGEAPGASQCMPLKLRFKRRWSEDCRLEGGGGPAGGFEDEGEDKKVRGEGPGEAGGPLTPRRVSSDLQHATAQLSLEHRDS
The method in brief: as §1

A further experiment addresses T5, ETS2 (Homo sapiens, UniProt P15036 1-469).
T5 sequence: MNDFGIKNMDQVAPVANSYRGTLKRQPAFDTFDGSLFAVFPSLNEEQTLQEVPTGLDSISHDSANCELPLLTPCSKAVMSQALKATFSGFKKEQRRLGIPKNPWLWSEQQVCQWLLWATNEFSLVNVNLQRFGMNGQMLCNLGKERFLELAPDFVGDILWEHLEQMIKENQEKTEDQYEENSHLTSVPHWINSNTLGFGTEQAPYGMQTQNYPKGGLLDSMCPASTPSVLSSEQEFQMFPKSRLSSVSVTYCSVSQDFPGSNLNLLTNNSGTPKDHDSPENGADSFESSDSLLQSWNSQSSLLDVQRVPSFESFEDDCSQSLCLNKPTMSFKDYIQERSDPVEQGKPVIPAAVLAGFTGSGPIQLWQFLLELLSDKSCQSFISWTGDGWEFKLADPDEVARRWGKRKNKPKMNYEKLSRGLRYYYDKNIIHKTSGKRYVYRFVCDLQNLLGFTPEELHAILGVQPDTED
A digest of the protocol: as §1

The target in another experiment is T6, ELF5 (Homo sapiens, UniProt Q9UKW6-2 1-255).
T6 sequence: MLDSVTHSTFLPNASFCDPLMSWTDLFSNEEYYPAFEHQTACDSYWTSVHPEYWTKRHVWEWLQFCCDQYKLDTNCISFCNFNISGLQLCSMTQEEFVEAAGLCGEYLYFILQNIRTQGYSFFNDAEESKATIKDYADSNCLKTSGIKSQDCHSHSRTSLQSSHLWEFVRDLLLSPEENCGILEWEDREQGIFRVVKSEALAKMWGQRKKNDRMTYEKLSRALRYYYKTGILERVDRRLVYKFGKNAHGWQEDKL
A digest of the protocol:
as §1

Another experiment addresses T7, ETV3 (Homo sapiens, UniProt P41162-2 1-143).
T7 sequence: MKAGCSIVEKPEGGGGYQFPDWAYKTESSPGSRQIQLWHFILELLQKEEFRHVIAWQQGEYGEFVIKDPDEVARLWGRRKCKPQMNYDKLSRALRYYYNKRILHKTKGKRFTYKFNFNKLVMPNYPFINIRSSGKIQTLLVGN
The method in brief:
as §1

The target of the next experiment is ETV6 (Homo sapiens, UniProt P41212 1-452). The method in brief: as §1
The next experiment has as its target T8, GABPA (Homo sapiens, UniProt Q06546 1-454).
T8 sequence: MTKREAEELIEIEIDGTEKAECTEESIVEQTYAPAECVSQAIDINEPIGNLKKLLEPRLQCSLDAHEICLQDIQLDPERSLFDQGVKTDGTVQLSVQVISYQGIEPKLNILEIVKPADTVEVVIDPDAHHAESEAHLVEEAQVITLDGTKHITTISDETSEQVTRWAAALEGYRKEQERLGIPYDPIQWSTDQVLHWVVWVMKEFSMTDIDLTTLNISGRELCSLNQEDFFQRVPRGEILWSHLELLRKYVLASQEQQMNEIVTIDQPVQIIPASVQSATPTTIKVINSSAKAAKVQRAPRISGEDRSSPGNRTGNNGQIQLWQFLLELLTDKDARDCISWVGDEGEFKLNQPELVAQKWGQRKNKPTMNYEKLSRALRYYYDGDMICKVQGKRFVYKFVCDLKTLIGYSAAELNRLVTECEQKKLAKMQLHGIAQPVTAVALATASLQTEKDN
The method in brief: as §1

The next experiment addresses T9, ERG (Homo sapiens, UniProt P11308 1-479).
T9 sequence: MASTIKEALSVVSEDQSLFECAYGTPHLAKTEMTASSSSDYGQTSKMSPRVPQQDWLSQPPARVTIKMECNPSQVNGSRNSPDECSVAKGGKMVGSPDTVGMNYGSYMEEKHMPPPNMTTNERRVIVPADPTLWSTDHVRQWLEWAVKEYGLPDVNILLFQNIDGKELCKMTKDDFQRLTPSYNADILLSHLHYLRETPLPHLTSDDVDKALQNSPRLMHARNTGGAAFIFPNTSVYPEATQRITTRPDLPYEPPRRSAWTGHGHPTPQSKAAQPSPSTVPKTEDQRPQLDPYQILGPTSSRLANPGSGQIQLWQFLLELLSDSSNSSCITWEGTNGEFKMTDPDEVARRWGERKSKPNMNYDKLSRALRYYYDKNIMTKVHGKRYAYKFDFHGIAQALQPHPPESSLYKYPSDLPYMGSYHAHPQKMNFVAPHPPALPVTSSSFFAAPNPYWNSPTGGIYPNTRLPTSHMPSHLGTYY
The method in brief:
as §1

The target of a further experiment is ELF1 (Homo sapiens, UniProt P32519 1-619). A digest of the protocol: as §1
The target in another experiment is SPI1 (Homo sapiens, UniProt P17947 1-270). The method in brief:
as §1

A further experiment concerns the target T10, FEV (Homo sapiens, UniProt Q99581 1-238).
T10 sequence: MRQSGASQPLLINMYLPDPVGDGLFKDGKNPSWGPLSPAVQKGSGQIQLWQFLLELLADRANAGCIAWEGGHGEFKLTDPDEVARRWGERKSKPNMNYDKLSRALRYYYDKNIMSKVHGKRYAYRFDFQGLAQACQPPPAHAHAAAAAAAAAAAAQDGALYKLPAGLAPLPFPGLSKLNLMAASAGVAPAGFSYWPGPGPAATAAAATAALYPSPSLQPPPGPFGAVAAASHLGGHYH
The method in brief:
as §1

In the next experiment the target is ETV1 (Homo sapiens, UniProt P50549 1-477). The method in brief:
as §1

A further experiment has as its target T11, ETV3L (Homo sapiens, UniProt Q6ZN32 1-361).
T11 sequence: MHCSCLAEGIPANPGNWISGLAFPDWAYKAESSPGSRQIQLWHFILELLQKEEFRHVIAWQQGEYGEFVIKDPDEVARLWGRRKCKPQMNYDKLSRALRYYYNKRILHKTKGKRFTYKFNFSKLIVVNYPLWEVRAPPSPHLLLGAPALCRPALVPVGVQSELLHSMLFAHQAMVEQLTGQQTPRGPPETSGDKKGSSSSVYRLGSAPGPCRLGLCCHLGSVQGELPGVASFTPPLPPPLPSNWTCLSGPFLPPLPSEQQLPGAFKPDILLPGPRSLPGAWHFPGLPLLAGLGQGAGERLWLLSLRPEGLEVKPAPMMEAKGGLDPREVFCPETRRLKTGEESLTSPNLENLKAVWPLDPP
A digest of the protocol:
as §1

SPIB, sequence (Q01892 whole entry): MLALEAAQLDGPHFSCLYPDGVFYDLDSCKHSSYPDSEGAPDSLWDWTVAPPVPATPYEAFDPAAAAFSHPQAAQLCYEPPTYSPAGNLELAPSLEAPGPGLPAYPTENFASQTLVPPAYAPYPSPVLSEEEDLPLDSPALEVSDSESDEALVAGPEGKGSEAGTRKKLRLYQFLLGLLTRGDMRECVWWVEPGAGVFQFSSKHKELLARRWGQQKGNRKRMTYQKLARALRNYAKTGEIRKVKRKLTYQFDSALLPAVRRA
ELF4, sequence (Q99607 whole entry): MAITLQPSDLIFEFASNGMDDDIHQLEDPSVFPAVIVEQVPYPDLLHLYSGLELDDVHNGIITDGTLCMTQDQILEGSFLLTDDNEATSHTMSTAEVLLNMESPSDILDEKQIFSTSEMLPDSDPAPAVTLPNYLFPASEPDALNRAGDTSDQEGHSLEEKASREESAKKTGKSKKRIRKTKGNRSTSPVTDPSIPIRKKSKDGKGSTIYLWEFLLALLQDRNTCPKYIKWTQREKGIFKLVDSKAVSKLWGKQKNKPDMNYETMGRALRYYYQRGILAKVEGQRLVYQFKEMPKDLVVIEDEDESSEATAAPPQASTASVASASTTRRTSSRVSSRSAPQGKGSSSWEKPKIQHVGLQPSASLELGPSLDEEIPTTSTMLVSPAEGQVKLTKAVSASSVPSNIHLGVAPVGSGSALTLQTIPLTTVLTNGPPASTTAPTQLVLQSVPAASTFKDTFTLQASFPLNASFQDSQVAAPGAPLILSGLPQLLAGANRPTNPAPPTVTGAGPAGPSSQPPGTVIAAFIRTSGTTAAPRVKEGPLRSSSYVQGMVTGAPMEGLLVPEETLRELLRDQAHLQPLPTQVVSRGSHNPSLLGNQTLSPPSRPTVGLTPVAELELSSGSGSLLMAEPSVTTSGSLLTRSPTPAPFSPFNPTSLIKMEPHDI
ETV5, sequence (P41161 whole entry): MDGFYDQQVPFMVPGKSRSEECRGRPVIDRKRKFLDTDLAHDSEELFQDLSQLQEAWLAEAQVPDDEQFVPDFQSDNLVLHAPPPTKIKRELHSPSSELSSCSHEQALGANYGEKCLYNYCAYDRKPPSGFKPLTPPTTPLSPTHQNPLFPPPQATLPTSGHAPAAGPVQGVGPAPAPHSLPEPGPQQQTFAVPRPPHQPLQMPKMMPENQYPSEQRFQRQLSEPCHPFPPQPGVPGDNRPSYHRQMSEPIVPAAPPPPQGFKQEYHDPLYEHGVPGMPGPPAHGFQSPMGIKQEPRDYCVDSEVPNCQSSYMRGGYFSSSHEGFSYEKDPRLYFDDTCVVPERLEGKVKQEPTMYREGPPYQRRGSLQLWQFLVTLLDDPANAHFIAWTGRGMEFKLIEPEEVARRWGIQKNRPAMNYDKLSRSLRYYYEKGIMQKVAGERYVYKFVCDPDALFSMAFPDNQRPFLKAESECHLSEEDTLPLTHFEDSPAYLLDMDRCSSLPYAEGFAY
ETV6, sequence (P41212 whole entry): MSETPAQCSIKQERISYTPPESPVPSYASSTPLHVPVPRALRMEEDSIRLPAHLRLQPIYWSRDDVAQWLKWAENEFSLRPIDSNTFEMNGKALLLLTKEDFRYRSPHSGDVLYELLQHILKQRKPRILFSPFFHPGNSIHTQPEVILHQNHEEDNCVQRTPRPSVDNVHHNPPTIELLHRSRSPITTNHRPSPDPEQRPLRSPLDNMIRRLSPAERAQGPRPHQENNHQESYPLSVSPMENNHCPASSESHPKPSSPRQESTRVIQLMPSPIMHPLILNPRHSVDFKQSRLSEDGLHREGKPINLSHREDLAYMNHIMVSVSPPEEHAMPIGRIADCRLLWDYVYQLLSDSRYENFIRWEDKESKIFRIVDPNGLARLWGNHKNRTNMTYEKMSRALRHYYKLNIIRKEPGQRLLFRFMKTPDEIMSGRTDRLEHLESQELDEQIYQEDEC
ETV1, sequence (P50549 whole entry): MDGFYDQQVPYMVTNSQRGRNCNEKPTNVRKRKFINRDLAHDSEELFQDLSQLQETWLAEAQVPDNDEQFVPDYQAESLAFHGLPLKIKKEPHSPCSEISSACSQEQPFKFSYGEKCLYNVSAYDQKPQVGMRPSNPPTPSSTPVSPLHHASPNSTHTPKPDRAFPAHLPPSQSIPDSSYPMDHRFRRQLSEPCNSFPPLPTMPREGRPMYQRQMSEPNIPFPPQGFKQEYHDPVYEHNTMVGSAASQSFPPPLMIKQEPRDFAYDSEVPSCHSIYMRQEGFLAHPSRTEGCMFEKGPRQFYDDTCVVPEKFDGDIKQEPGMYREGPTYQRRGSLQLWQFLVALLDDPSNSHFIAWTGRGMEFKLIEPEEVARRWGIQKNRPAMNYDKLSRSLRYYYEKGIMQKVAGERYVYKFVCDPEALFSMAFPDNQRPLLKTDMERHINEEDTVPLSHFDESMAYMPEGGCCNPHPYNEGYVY
ELF1, sequence (P32519 whole entry): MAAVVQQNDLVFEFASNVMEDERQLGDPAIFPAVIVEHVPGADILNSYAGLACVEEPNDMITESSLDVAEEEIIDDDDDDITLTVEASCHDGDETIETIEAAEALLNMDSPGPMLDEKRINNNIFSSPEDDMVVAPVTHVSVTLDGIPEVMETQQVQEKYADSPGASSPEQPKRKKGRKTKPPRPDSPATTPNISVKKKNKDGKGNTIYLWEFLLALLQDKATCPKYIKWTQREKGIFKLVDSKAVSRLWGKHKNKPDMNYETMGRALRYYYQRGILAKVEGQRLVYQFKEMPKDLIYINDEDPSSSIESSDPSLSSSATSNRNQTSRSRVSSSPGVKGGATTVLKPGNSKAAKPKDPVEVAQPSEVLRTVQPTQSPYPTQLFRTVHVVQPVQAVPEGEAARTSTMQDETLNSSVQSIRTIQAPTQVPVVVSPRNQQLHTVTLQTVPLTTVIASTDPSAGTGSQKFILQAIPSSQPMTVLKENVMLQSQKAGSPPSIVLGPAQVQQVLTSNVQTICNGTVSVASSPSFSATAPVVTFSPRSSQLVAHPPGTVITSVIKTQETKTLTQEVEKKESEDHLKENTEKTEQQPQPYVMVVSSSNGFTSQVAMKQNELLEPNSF

With TGTGCG, the binding signal with FLI1 was 1.03 fold enrichment (6-mer frequency, TF over GST control); with ELK1 it was 1.08 fold enrichment (6-mer frequency, TF over GST control); with SPIB, 1.01 fold enrichment (6-mer frequency, TF over GST control); with ELK3 it was 1.01 fold enrichment (6-mer frequency, TF over GST control); with ETV5, 1.04 fold enrichment (6-mer frequency, TF over GST control); in the experiment with ELF4, 1.01 fold enrichment (6-mer frequency, TF over GST control). Moreover, the binding signal with ERF was 1.06 fold enrichment (6-mer frequency, TF over GST control); with ETS2, 1.05 fold enrichment (6-mer frequency, TF over GST control); in the experiment with ELF5, 1.07 fold enrichment (6-mer frequency, TF over GST control); with ETV3, 1.04 fold enrichment (6-mer frequency, TF over GST control); in the experiment with ETV6 it was 1.06 fold enrichment (6-mer frequency, TF over GST control).

As for CCCTGA, the binding signal in the experiment with FLI1 was 1 fold enrichment (6-mer frequency, TF over GST control); in the experiment with ELK1, 1.18 fold enrichment (6-mer frequency, TF over GST control); with GABPA, 1.05 fold enrichment (6-mer frequency, TF over GST control); with ERG, 1.04 fold enrichment (6-mer frequency, TF over GST control); with ELF1, 1.06 fold enrichment (6-mer frequency, TF over GST control); with SPI1, 1.03 fold enrichment (6-mer frequency, TF over GST control). Also, the binding signal with SPIB is 1.1 fold enrichment (6-mer frequency, TF over GST control); in the experiment with ELK3 it was 1.12 fold enrichment (6-mer frequency, TF over GST control); in the experiment with FEV, 1.04 fold enrichment (6-mer frequency, TF over GST control); in the experiment with ETV5, 1.07 fold enrichment (6-mer frequency, TF over GST control); with ELF4 it was 1.05 fold enrichment (6-mer frequency, TF over GST control); in the experiment with ETV1, 1.09 fold enrichment (6-mer frequency, TF over GST control). Further, the binding signal with ETV3L is 1.04 fold enrichment (6-mer frequency, TF over GST control); with ETS2 it was 1.02 fold enrichment (6-mer frequency, TF over GST control); with ELF5 it was 1.06 fold enrichment (6-mer frequency, TF over GST control); in the experiment with ETV3, 1.01 fold enrichment (6-mer frequency, TF over GST control); in the experiment with ETV6, 1.05 fold enrichment (6-mer frequency, TF over GST control).
